{
  "source": "PubChem BioAssay (EPA / NIEHS)",
  "note": "Records with an inconclusive call do not appear. Activity calls are given as the source filed them. Rule for the calls: active = hit-call score of the fitted dose curve at least 0.9, where 1 is the maximum; inconclusive = response in the unintended direction; inactive = score below 0.9. Peptide text beside a SMILES is read from it.",
  "data": [
    {"target": "Bile acid receptor (Homo sapiens) (UniProt Q96RI1)", "sequence (Q96RI1 whole entry, looked up)": "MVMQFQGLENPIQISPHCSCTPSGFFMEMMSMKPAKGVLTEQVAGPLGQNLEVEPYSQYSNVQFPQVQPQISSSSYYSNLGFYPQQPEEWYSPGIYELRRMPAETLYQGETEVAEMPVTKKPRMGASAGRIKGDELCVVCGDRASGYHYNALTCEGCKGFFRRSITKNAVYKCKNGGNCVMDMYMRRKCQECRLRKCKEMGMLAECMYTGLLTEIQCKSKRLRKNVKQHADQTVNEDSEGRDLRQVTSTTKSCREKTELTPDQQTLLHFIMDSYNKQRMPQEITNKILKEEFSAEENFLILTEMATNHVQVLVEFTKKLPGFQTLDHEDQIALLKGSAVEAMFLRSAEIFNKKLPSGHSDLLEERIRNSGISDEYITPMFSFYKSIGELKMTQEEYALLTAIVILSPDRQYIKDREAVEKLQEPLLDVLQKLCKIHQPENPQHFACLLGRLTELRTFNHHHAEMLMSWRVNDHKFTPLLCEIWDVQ", "test": "OT_FXR_FXRSRC1_0480: Odyssey Thera (OT) 8-hour HEK293T Protein-Complementation Assay for Farnesoid X receptor/SRC-1 Co-activator (AID 2283383)", "description": "OT_FXR_FXRSRC1_0480 is a cell-based assay that uses HEK293T, a human kidney cell line, with measurements taken at 8 hours after chemical dosing in a 384-well plate.OT_FXR_FXRSRC1_0480 is one of one assay component(s) measured or calculated from the OT_FXR_FXRSRC1_0480 assay. It is designed to make measurements of protein fragment complementation, a form of binding reporter, as detected with fluorescence intensity signals by Protein-fragment Complementation technology.Data from the assay component OT_FXR_FXRSRC1_0480 was analyzed into 1 assay endpoint. This assay endpoint, OT_FXR_FXRSRC1_0480, was analyzed in the positive analysis fitting direction relative to DMSO as the negative control and baseline of activity. Using a type of binding reporter, measures of receptor for gain-of-signal activity can be used to understand the binding at the pathway-level as they relate to the gene NR1H4. Furthermore, this assay endpoint can be referred to as a primary readout, because the performed assay has only produced 1 assay endpoint. To generalize the intended target to other relatable targets, this assay endpoint is annotated to the nuclear receptor intended target family, where the subfamily is non-steroidal.\nProtein-fragment complementation assay, or PCA, is a method for the identification and quantification of protein-protein interactions. In the PCA, the proteins of interest (\"bait\" and \"prey\") are each covalently linked to fragments of a third protein (e.g. DHFR, which acts as a \"reporter\"). Interaction between the bait and the prey proteins brings the fragments of the reporter protein in close proximity to allow them to form a functional reporter protein whose activity can be measured.", "values": [
      {"smiles": "O=C(OCc1ccccc1)c1ccc(O)cc1", "AC50": "50 µM (active)"},
      {"smiles": "COc1ccc(C(=O)c2ccccc2)c(O)c1", "outcome": "inactive"},
      {"smiles": "CC(=O)/C=C/C1C(C)=CCCC1(C)C", "note": "(configuration not stated)", "outcome": "inactive"},
      {"smiles": "O=C(O)C1CCC(C(=O)O)CC1", "note": "(configuration not stated)", "outcome": "inactive"},
      {"smiles": "CCN1CN(CC)CN(CC)C1", "outcome": "inactive"},
      {"smiles": "Cc1ccc(C)c(OCCCC(C)(C)C(=O)O)c1", "outcome": "inactive"},
      {"smiles": "CCCCCCCCCCCCCC(=O)OC(C)C", "outcome": "inactive"},
      {"smiles": "CCCCC(=O)O", "outcome": "inactive"},
      {"smiles": "CC(CCC(=O)O)(c1ccc(O)cc1)c1ccc(O)cc1", "outcome": "inactive"},
      {"smiles": "CCCCc1ccc(Cl)cc1", "outcome": "inactive"},
      {"smiles": "CCCCCCOC(=O)CCCCC(=O)OCCCCCC", "outcome": "inactive"},
      {"smiles": "Nc1ccc(C(=O)O)cc1", "outcome": "inactive"},
      {"smiles": "CCCCCCCCC(CO)CCCCCC", "note": "(configuration not stated)", "outcome": "inactive"},
      {"smiles": "CCCCNS(=O)(=O)c1ccccc1", "outcome": "inactive"},
      {"smiles": "CC(C)=CCCC(C)=CC#N", "outcome": "inactive"},
      {"smiles": "CC(C)(C)NC(=O)[C@H]1CC[C@H]2[C@@H]3CC[C@H]4NC(=O)C=C[C@]4(C)[C@H]3CC[C@]12C", "outcome": "inactive"},
      {"smiles": "C/C=C/C=C/CCCCCCCO", "outcome": "inactive"},
      {"smiles": "CCCCCCOc1ccc(N)cc1", "outcome": "inactive"},
      {"smiles": "CCCCC(CC)COS(=O)(=O)O", "note": "(configuration not stated)", "outcome": "inactive"},
      {"smiles": "CCOC(=O)c1ccccc1C", "outcome": "inactive"},
      {"smiles": "CC(C)(C)C1CCC(=O)CC1", "outcome": "inactive"},
      {"smiles": "CCCCC(C=O)CC", "note": "(configuration not stated)", "outcome": "inactive"},
      {"smiles": "COC(=O)[C@H](Cc1ccccc1)NC(=O)[C@@H](N)CC(=O)O", "note": "(H-Asp-Phe-OMe)", "outcome": "inactive"},
      {"smiles": "CCC(C)(O)CCCC(C)C", "note": "(configuration not stated)", "outcome": "inactive"},
      {"smiles": "CCc1occc(=O)c1O", "outcome": "inactive"},
      {"smiles": "CCCCNC(=S)NCCCC", "outcome": "inactive"},
      {"smiles": "CCC[Si](OC)(OC)OC", "outcome": "inactive"},
      {"smiles": "Cc1ccc([N+](=O)[O-])cc1N", "outcome": "inactive"},
      {"smiles": "CCOC(=O)C1=NOC(c2ccccc2)(c2ccccc2)C1", "outcome": "inactive"},
      {"smiles": "Cc1cc(C)n(CO)n1", "outcome": "inactive"},
      {"smiles": "CCC1COC(=O)O1", "note": "(configuration not stated)", "outcome": "inactive"},
      {"smiles": "CC12CCC(CC1)C(C)(C)O2", "outcome": "inactive"},
      {"smiles": "N#Cc1ccc(C(c2ccc(C#N)cc2)n2cncn2)cc1", "outcome": "inactive"},
      {"smiles": "O=C(Nc1ccccc1)c1cc(Cl)ccc1O", "outcome": "inactive"},
      {"smiles": "C=C[Si](OCCOC)(OCCOC)OCCOC", "outcome": "inactive"},
      {"smiles": "CCCCCCCCCCCCCCCCCCOS(=O)(=O)O", "outcome": "inactive"},
      {"smiles": "CCCCC/C=C\\C/C=C\\CCCCCCCC(=O)O", "outcome": "inactive"}
    ]}
  ]
}
